In assay [1] the target is Glutaminase kidney isoform, mitochondrial (Homo sapiens) (UniProt O94925). Briefly: qHTS for Inhibitors of Glutaminase (GLS): LOPAC Validation (AID 624146). Note: nearly all actives have a fitted effect of over 60% in size. Note: potency is the fitted concentration of half-maximal effect. In outline:
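Read-out is an Amplex red fluorescence increase coupled through glutamate oxidase and HRP, measured before and after 30 min room-temperature incubation. hKGA is in 45 mM KH2PO4 (pH 8.2) with 0.02% Tween-20; glutamine added as 1mM solution.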

Assay [2] in a line: qHTS of Trypanosoma Brucei Inhibitors: LOPAC Validation (AID 624147). Note: potency is the fitted concentration of half-maximal effect. Put shortly:
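ADP (130 uM final) triggers the TbPYK reaction after compound addition; incubation is 45 min at room temperature. Kinase-Glo Plus is then added and luminescence imaged. Normalized data are fitted to concentration-effect curves.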
(qHTS replaces the single test concentration by a dilution series.)

Assay [3] is described as follows: S16 Schwann cell viability assay (CellTiter-Glo assay) (AID 624031).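 Note: native untransfected S16 rat Schwann cells; cellular ATP luminescence as a viability measure; nearly all actives have a fitted effect of over 70% in size.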 In outline:
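Rat S16 Schwann cells without reporter constructs received compound or DMSO for 24 h at 37 °C under 5% CO2. Cellular ATP was then quantified by CellTiter-Glo luminescence, with vehicle wells defined as 0% activity and cell-free wells as reference.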
A general note: In ATP-based viability assays light output follows the ATP content of the culture.

Assay [4] in a line: HTS Assay for Allosteric Antagonists of the Human D2 Dopamine Receptor: Hit Validation in HTRF (AID 624455). In outline: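 Signal from an HTRF read-out in D1-expressing stable cells gave hit activity as inhibition of the D1 response.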
(TR-FRET usually uses a lanthanide donor and a delayed reading to cut background.)

Assay [5] is described as follows: S16 Schwann cell PMP22 intronic element beta-lactamase assay (AID 624044; calls by dose curve; note: nearly all actives have a fitted effect of over 15% in size). In outline:
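Rat S16 Schwann cells with beta-Lac driven by a PMP22 intronic element, compound-treated 24 h at 37 °C. LiveBLAzer FRET B/G read: 460 nm normalized to potassium clavulanate vs DMSO; 535 nm FRET as viability; concentration-effect curves classified.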

Assay [6] can be described thus: Cytotoxicity counterscreen for NFkB agonists and antagonists (AID 624476).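 Note: cells exposed to compound for 48 hours.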 Note: potency is the fitted concentration of half-maximal effect.
Assay [7] is described as follows: qHTS Assay for Identification of Small Molecule Agonists for NFkB Signaling Pathway. (AID 624478).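 Note: compounds tested together with TNF alpha at its EC50 of 10 pM.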 In outline: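 Cells carrying an NFkB response element-driven beta-lactamase gene are co-treated with compound and 10 pM TNF alpha for 5 h, and reporter activity is then read as 460 and 530 nm fluorescence.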
A short description of assay [8]: qHTS Assay for Identification of Small Molecule Antagonists for NFkB Signaling Pathway. (AID 624479; calls by dose curve;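 note: pathway stimulated with TNF alpha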; note: potency is the fitted concentration of half-maximal effect).
Assay [9] is described as follows: Cell Proliferation Assay against the TMD8 Cell Line (AID 651645).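 Note: cells exposed to compound for 48 h before reading.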 As to conditions: TMD8 DLBCL cell line proliferation/viability; at 46.1 µM (top of the series) unless noted. Put shortly:
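500 TMD8 cells/well, RPMI + Glutamax, no phenol red, 5% FBS; cpd added immediately; 48 h, 37C, 5% CO2; CellTiter-Glo, luminescence. Controls: DMSO = 100%, bortezomib 9.2 uM final = 0%.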

The source of these data is PubChem BioAssay (NCATS).

Structures are written as SMILES. Inconclusive results are not listed. A call without a number means that no potency is given here. Active and inactive are the calls of the source. Unless noted, calls come from the whole dose curve; as a rule, active = well fitted curve in the direction sought with a large enough effect; inconclusive = small, poorly fitted or top-dose-only effect, or another doubt; inactive = no such curve, though single readings can be large; an effect the other way counts as inactive or inconclusive.

Sequence of Glutaminase kidney isoform, mitochondrial (Homo sapiens) (O94925 whole entry, looked up, canonical isoform): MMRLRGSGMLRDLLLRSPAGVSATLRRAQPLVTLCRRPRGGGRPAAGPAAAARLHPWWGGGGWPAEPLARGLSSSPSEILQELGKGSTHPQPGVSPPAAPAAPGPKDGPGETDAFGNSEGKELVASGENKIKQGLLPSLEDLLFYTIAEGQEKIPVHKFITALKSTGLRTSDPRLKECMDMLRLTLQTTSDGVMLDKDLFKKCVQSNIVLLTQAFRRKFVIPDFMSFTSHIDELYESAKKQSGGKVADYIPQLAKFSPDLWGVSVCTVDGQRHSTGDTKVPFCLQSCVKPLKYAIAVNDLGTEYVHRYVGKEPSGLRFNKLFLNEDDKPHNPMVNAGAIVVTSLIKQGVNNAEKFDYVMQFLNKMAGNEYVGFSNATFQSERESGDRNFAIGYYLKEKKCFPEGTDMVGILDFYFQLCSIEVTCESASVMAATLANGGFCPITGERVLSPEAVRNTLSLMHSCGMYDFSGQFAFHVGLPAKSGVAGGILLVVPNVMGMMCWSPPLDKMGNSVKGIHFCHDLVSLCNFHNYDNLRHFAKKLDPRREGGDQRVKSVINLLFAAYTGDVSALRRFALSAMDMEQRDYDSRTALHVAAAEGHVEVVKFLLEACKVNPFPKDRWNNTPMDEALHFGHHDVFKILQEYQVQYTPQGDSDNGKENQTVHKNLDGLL

In the case of `O=C1NC(=O)C(c2ccccc2[N+](=O)[O-])=C1Nc1ccc(O)c(Cl)c1`, in assay [1], the Potency was 10 µM (active). Further, the Potency result in [2] is “inactive”.
`Nc1ccn([C@@H]2O[C@H](CO)[C@@H](O)C2O)c(=O)n1` (stereo not given in full): the Potency entry in [3], in assay [1] and in assay [2] was “inactive” each time. Moreover, in assay [4], the outcome was inactive.
With `CC(=O)O[C@H]1C(=O)[C@@]2(C)C([C@H](OC(=O)c3ccccc3)[C@]3(O)C[C@H](OC(=O)[C@H](O)[C@@H](NC(=O)c4ccccc4)c4ccccc4)C(C)=C1C3(C)C)[C@]1(OC(C)=O)CO[C@@H]1C[C@@H]2O` (stereo not given in full), the Potency result in assay [1] and in assay [2] was “inactive” each time. The outcome in [4] was inactive.
Consider `Cc1nc2n(c(=O)c1CCN1CCC(c3noc4cc(F)ccc34)CC1)CCCC2`, for which the Potency result in assay [3] and in [5] was “inactive” each time.
Take `Cc1ccc(Nc2nccc(N(C)c3ccc4c(C)n(C)nc4c3)n2)cc1S(N)(=O)=O`: in assay [6], the Potency result was “inactive”. In assay [7], the outcome was inactive. Moreover, the Potency in assay [8] is 16.8 µM (active). In addition, the viability (% of control) in assay [9] was 13.2%.
Take `O=C1c2c(O)cc(O)cc2OC(c2ccc(O)c(O)c2)C1O` (stereo not given): in assay [1], the Potency was 0.708 µM (active). The Potency result in [2] was “inactive”. In assay [4], the result was inactive.
`CC(C)c1ccc2c(c1)c(SC(C)(C)C)c(CC(C)(C)C(=O)O)n2Cc1ccc(Cl)cc1`: the Potency result in assay [2] is “inactive”. Further, the outcome in [4] and in assay [7] was inactive. The Potency in [6] was 8.33 µM (active). In assay [9], the viability (% of control) is 9.44%.
For `COc1cc2c(N3CCN(C(=O)Nc4ccc(OC(C)C)cc4)CC3)ncnc2cc1OCCCN1CCCCC1`, the call in assay [7] was inactive. The Potency entry in assay [8] is “inactive”. Further, the viability (% of control) in [9] is 19.9%.
Turning to `Cc1cccc(-c2[nH]ncc2-c2ccc3ncccc3n2)n1`, the Potency result in assay [6] is “inactive”. Moreover, the outcome in assay [7] was inactive. Besides, the Potency in [8] was 13.7 µM (active). Further, the viability (% of control) in assay [9] came to 76.5% [at 92.2 µM].
In the case of `Oc1ccc2ccccc2c1SSc1c(O)ccc2ccccc12`, the call in assay [4] was inactive.
Take `S=c1nc[nH]c2nc[nH]c12`: the molecule was called inactive in [7]. For the same molecule, the Potency result in [8] is “inactive”. Also, the viability (% of control) in assay [9] turned out to be 39.5% [at 92.2 µM].
In the case of `O=C(CCc1ccc(O)cc1)c1c(O)cc(O)cc1O`, in assay [2], the Potency result is “inactive”. The outcome in assay [4] was inactive.
For the molecule `COc1ccccc1N1CCN(CCN(C(=O)C2CCCCC2)c2ccccn2)CC1`, the Potency result in assay [1] and in assay [2] was “inactive” in each case. Moreover, the molecule was classed as inactive in assay [4].
On to `CCOC(=O)C(C)Oc1cccc2c(=O)n(CC(=O)Nc3ccc4c(c3)OCCO4)ccc12` (stereo not given), for which the Potency result in [1], in assay [2], in [6] and in assay [8] was “inactive” in each case. The outcome in assay [4] and in assay [7] was inactive. The viability (% of control) in [9] was 109%.
Consider `OC(CN1CCN(c2cccc(Cl)c2)CC1)C(c1ccccc1)c1ccccc1` (stereo not given), for which the Potency result in assay [1] and in assay [2] was “inactive” in each case. Moreover, the molecule was classed as inactive in [4].
Consider `CC1(C)C(=O)N(CCN2CCC(C(=O)c3ccc(F)cc3)CC2)c2ccccc21`, for which the Potency entry in [2] was “inactive”. For the same molecule, the molecule was classed as inactive in assay [4].
On to `Cc1cc(O)c2c(c1)C(=O)c1cc(O)cc(O)c1C2=O`, for which the outcome in assay [4] was inactive.
Consider `CN(C)CCCC1(c2ccc(F)cc2)OCc2cc(C#N)ccc21` (stereo not given), for which the Potency entry in assay [1] and in [2] was “inactive” in each case. Moreover, the result in assay [4] was inactive.
`C[C@@H](N)C1CCC(C(=O)Nc2ccncc2)CC1` (stereo not given in full): the Potency result in assay [1], in assay [2] and in assay [6] was “inactive” throughout. The outcome in assay [7] was inactive. In addition, in [9], the viability (% of control) was found to be 91.3%.
In the case of `O=C(c1ccccc1)c1ccc2n1CCC2C(=O)O` (stereo not given), the Potency result in assay [1] and in [2] was “inactive” each time. Also, in assay [4], the call was inactive.
Turning to `O=c1ccc2ccc(O)c(O)c2o1`, the Potency result in assay [2] is “inactive”. Moreover, the result in assay [4] was inactive.
As for `Cc1cccc(C#Cc2ccccc2)n1`, the Potency result in [2], in assay [6] and in [8] was “inactive” each time. Further, the result in [4] and in assay [7] was inactive. Besides, the viability (% of control) in assay [9] was determined as 116%.
For the molecule `CCOC(=O)C1=C(O)C(=O)N(Cc2ccccc2)C1`, the Potency result in assay [6] and in [8] was “inactive” in each case. Also, the molecule was called inactive in assay [7]. Further, the viability (% of control) in assay [9] came out at 104%.
`CCN(CC)CCOc1ccc(Nc2ncc3cc(-c4c(Cl)cccc4Cl)c(=O)n(C)c3n2)cc1`: the Potency in assay [6] is 2.35 µM (active); in assay [8], 7.49 µM (active). For the same molecule, in assay [7], the call was inactive. Moreover, in assay [9], the viability (% of control) came to 0.582%.
As for `COc1cc(Nc2c(C#N)cnc3cc(OCCCN4CCN(C)CC4)c(OC)cc23)c(Cl)cc1Cl`, the molecule was classed as inactive in assay [7]. Moreover, the viability (% of control) in assay [9] is 4.66%.
As to `Oc1ccc(-c2nc(-c3ccc(F)cc3)c(-c3ccncc3)[nH]2)cc1`, the Potency entry in assay [1] and in assay [2] was “inactive” in each case. In addition, the result in assay [4] was inactive.
As for `Nc1nc(N)c(N=O)c(OCC2CCCCC2)n1`, the Potency result in [1] and in [2] was “inactive” each time. Moreover, the call in assay [4] was inactive.
Regarding `O=c1c(O)c(-c2cc(O)c(O)c(O)c2)oc2cc(O)cc(O)c12`, the call in assay [4] was inactive.
In the case of `Cc1nc(Nc2ncc(C(=O)Nc3c(C)cccc3Cl)s2)cc(N2CCN(CCO)CC2)n1`, the molecule was called inactive in assay [7]. In assay [8], the Potency was 16.8 µM (active). Besides, the viability (% of control) in assay [9] is 8.11%.
In the case of `COc1cc2nc(N3CCN(C(=O)C4CCCO4)CC3)nc(N)c2cc1OC` (stereo not given), the Potency result in [1] and in [2] was “inactive” in each case. In addition, the result in assay [4] was inactive.
As to `CC(C)C[C@H](NC(=O)[C@H](Cc1ccccc1)NC(=O)c1cnccn1)B(O)O`, the Potency in assay [6] is 0.0093 µM (active); in assay [8], 0.0053 µM (active). In assay [7], the result was inactive. Further, in assay [9], the viability (% of control) is 1.72%.
The like results for `Nc1nc(Cl)nc2c1ncn2[C@H]1C[C@H](O)[C@@H](CO)O1` were, in that order, 27 µM (active), “inactive”, “inactive” and -0.421% [at 92.2 µM].
Take `C[C@H](Cc1ccc(O)c(O)c1)[C@@H](C)Cc1ccc(O)c(O)c1`: the Potency in assay [1] is 0.631 µM (active); in [2] it was 12 µM (active). The result in [4] was inactive.
